“And” between values parts separate entries of the source, which are not always exact repeats. Equal values may be shown once. The campaign covered roughly 360,000 compounds. About 1,800 (0.5%) were called active.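 Rule for the calls: active = mean inhibition of at least 75% with every replicate also reaching 75%; inconclusive = mean inhibition at least 75% but some replicate below; inactive = mean inhibition below 75%.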 Only a selection was taken, and actives are over-represented in it overall.
Experiment: Shn3 3'UTR reporter decrease in osteoblasts – cell-based, Clone20 osteoblasts, firefly luciferase, set 2, Schnurri-3 inhibitor project, primary screen (AID 588674);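 note: 0% = median of neutral control wells and 100% = pilot-screen positive control compound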
Settings: Clone20 osteoblast Shn3 3'UTR firefly luciferase, 24 h; at 12.5 µM; hits give high values

inhibition, inactive:
CCOC(=O)c1cnc2nc(SCc3ccccc3Cl)[nH]n2c1=O -11.4%
CCOC(=O)C1=CCC(c2ccc(F)cc2)N(S(=O)(=O)c2ccc(C)cc2)C1 (stereo unspecified) 10.7%
COc1ccccc1NC(=S)N1CCN(C(c2ccccc2)c2ccccc2)CC1 13.3%
O=C1C=C(c2cc(C(F)(F)F)cc(C(F)(F)F)c2)C[C@@H](c2ccc3c(c2)OCO3)C1 15%
Cn1c(=O)c2c(nc(NCCNC(=O)c3ccco3)n2Cc2ccccc2F)n(C)c1=O 12.8%
O=C(Oc1ccccc1)Oc1ccc2c(c1)oc(=O)c1ccccc12 -6.2% and -3.28%
CN(CC1CCCO1)S(=O)(=O)c1ccc(C(=O)Nc2ccc([N+](=O)[O-])cc2)cc1 (stereo unspecified) 39.9%
CC(=O)Nc1cccc(C(=O)OCC(=O)NCc2cc(C)c(O)c(C)c2)c1 -47.1%
COc1ccc(CNc2nccs2)cc1 -11%
Cn1c(=O)c2c(ncn2CC(COCc2ccccc2Cl)OCc2ccccc2Cl)n(C)c1=O (stereo unspecified) 13%
COC(c1ccccc1)(c1ccccc1)C(Oc1nc(C)cc(C)n1)C(=O)O (stereo unspecified) 5.7%
COC(=O)CC(CC(=O)OC)n1cccc1 -11.6%
COc1ccc(CCNC(=O)CN(C)S(=O)(=O)c2ccc3nc(C)sc3c2)cc1OC -10.6%
CN(C)C(=O)CCc1ccc2c3c([nH]c2c1)[C@]1(C)[C@@H](C(=O)N2CCOCC2)C[C@H](CC(=O)NCCc2ccccn2)C(=O)N1CC3 -11.8%
CC(=O)Nc1ccc(NC(=O)C(C)OC(=O)C2CC(=O)N(CCc3ccccc3)C2)cc1 (stereo unspecified) -14.3%
CCc1ccc(NC2Nc3cc(C)nn3S2)cc1 (stereo unspecified) -59%
O=C(CSc1nc2ccccc2c(=O)n1CCCO)N1CCc2ccccc21 3.09%
Cc1c(CC(=O)NCC(=O)NCC(=O)O)c(=O)oc2cc3oc4c(c3cc12)CCCC4 -25.9%
C[n+]1cc(-c2ccccc2)oc1-c1ccccc1 -76.7%
O=C(O)C1C2C=CC(O2)C1C(=O)Nc1ccccn1 (stereo unspecified) 1.15%
C=CCOc1ccccc1NC(=O)CN1C(=O)CNC1=O -14.9%
O=C(NC1=NCCS1)c1ccc(Cl)s1 -84.7%
Cc1cc2nc(-c3ccco3)c(Cc3cccc(F)c3)n2c(C)c1Br 54.3%
COCCN(CCOC)c1nc(N)c2c(N)nc3c(c2c1C#N)CC(=O)N3Cc1ccc(Cl)cc1 -5.44%
COc1ccc(-c2ccc(C(=O)NCCN3CCOCC3)c3occc23)c(C)c1 12.3%
CC(=O)CSc1nnc(CSc2ncccn2)n1C1CCCCC1 -0.19%
O=C(Cc1ccccc1)NNC(=O)C1CCN(c2ncccn2)CC1 -8.28%
COc1ccc(NC(=O)C2Cc3c(-c4cccc(NC(C)=O)c4)ccnc3O2)cc1OC (stereo unspecified) 47.1%
CCn1nc(C(=O)Nc2ccc(N3CCOCC3)cc2)c2ccccc2c1=O 5.09%
COC(=O)Cc1ccc(OC2(C)CCN(Cc3ccc4c(c3)OCCO4)C2)cc1 (stereo unspecified) -22.2%
O=C(CNCc1ccc(Cl)cc1)Nc1cccc(C(=O)O)c1 -8.08%
Cc1cc(C)nc(N/N=C/c2c(CO)cnc(C)c2O)n1 39%
O=C1c2ccccc2[C@@H]2C[C@@H](O)[C@H](Nc3ccccc3Cl)CCN12 55.5%
CCCOc1ccc(F)cc1-c1cc(C(=O)Nc2ccc(F)cc2)[nH]n1 20%
Cc1ccsc1C(=O)N[C@@H](C)c1nnc2ccccn12 1.01%
N#Cc1c(NC(=O)c2ccc(N3CCOCC3)c([N+](=O)[O-])c2)sc2c1CCCC2 12%
Cc1ccc(S(=O)(=O)N(C)C)cc1NC(=O)C1Cc2ccccc2CN1C(=O)c1ccco1 (stereo unspecified) -2.14%
O=C(CCl)Nc1cccc(CP(=O)(c2ccccc2)c2ccccc2)c1 -0.336%
COc1ccccc1NC(=O)CSc1nnc(Cc2cccn2C)n1-c1ccc(F)cc1 17%
C[C@H](NC(=O)CC[C@H]1O[C@@H](n2ccc(=O)[nH]c2=O)[C@H](O)[C@@H]1O)c1cccc2ccccc12 -13%
CC1COC2C(O1)N(S(C)(=O)=O)CCN2S(C)(=O)=O (stereo unspecified) 1.27%
COc1ccc(NC(=O)CN2C(=O)NC(C)(c3ccccc3)C2=O)cn1 (stereo unspecified) -47.7%
COc1ccc(C(=O)OCc2cc(=O)n3ccsc3n2)cc1F -7.31%
O=c1cc(CN2CCCCCCC2)c2c(ccc3ccccc32)o1 21.3%
Cc1cc(C)n(CCC(=O)N2CCN(S(=O)(=O)c3ccc(C)c(C)c3)CC2)n1 -21.5%
C[C@H]1CN([C@@H](C)CO)C(=O)CCCn2cc(nn2)CO[C@@H]1CN(C)S(=O)(=O)c1cccs1 -17.2%
Cn1cc(CN2CCCC(CO)C2)c(-c2ccc(Oc3ccccc3)cc2)n1 (stereo unspecified) 6.06%
COCCn1c(SC(C)C(=O)NC2CC2)nnc1-c1cccc(C)c1 (stereo unspecified) 1.3%
COc1ccc(C(C)(O)c2nc(-c3ccc(C)c(C)c3)cs2)cc1 (stereo unspecified) 8.01%
CC(C)c1ccc(Cc2nnc(NCCCO)[nH]c2=O)cc1 7.96%
Cc1ccc(C)c(NC(=O)CSc2nnc(Cc3cccn3C)n2-c2ccc(F)cc2)c1 7.47%
Cc1cccc(N2CCN(C(=O)CCS(=O)(=O)c3ccc4c(c3)NC(=O)C(C)S4)CC2)c1C (stereo unspecified) 78.8%
CC(=O)Nc1ccc(SCC(=O)NC(=O)c2ccc(Cl)cc2)cc1 5.11%
O=S1(=O)CC(N2CCN(c3ccccn3)CC2)CN1Cc1ccc(F)cc1 (stereo unspecified) 11.2%
N#C/C(C(=S)Nc1ccccc1)=C1/NN=C(N2CCOCC2)N1c1ccccc1 2.09%
COc1cc(NC(=S)NCc2ccc(S(N)(=O)=O)cc2)cc(OC)c1 2.83%
CC1(C)CC(=O)C=C(c2cccc3c2Oc2ccccc2S3)C1 22.5%
COc1ccc(C(=O)NC2CCCc3c2cnn3-c2cccc(C)c2C)c(OC)n1 (stereo unspecified) 84.1%
CC(=O)N1CCCc2cc(S(=O)(=O)CCC(=O)N3CCN(c4ccccc4)CC3)ccc21 -3.7%
C=CCn1c(=O)c2ccccc2n2c(SCC(=O)N3CCCc4ccccc43)nnc12 -3.54%
C/C(=N\NC(=O)C1(C)CC1(Br)Br)c1ccc(C)cc1C (stereo unspecified) 8.35%
CSc1ccccc1NC(=O)c1ccc2c(c1)CCN2S(C)(=O)=O -16.4%
CN1C2CCC1CC(NC(=O)c1ccc([N+](=O)[O-])cc1)C2 (stereo unspecified) -1.34%
O=C(CCS(=O)(=O)c1ccc2c(c1)NC(=O)CS2)NCc1ccccc1Cl -18.1%
Cc1cc(=O)oc2cc(OCC(=O)N3CCN(c4ccc(F)cc4)CC3)c(Cl)cc12 4.64%
O=C(CCNS(=O)(=O)c1cccs1)N1CCN(c2ccc(F)cc2)CC1 -1.48%
CCCOC(=O)c1[nH]c2c(c1C)C(=O)CC(c1cccs1)C2 (stereo unspecified) 24.4%
O=C(NCCSCc1ccccc1)c1ccc(Cl)c(S(=O)(=O)N2CCOCC2)c1 10.8%
CC(=O)Nc1c2c(nn1-c1cccc(C)c1)CSC2 -0.825%
CC(/C=C/C1(O)C(C)CC(=O)CC1(C)C)OC1OC(CO)C(O)C(O)C1O (stereo unspecified) -14.8%
COCCNS(=O)(=O)c1cc(Br)ccc1OC -12.3%
C/C=C(/C)C(=O)OC1Cc2c(ccc3ccc(=O)oc23)OC1(C)C (stereo unspecified) 17.3%
COc1cc(F)ccc1-c1cc(C(=O)NCC2CCCCC2)[nH]n1 -10.1%

inhibition, active:
C=C(C)C(=O)O[C@H]1C/C(C)=C\C(=O)/C=C(\C)[C@H](O)[C@@H]2OC(=O)C(=C)[C@@H]21 87.7%
C[C@@H]1C[C@@H]2O[C@H]2/C=C\C=C\C(=O)Cc2c(Cl)c(O)cc(O)c2C(=O)O1 86.9%
Cc1ccc(CS(=O)(=O)c2ncc(Cl)c(C(=O)Nc3nnc(C)s3)n2)cc1 98.8%
CCOC(=O)/C(=C\c1ccc([N+](=O)[O-])cc1)C(=O)c1cc(C(C)=O)c(Nc2ccccc2)s1 97.8%
CCCCNc1nc2c(c(=O)n(C)c(=O)n2C)n1Cc1cccc(OC)c1 86.7%
CC[C@H]1CN2CCc3cc(OC)c(OC)cc3[C@@H]2C[C@@H]1C[C@H]1NCCc2cc(OC)c(OC)cc21 94.7%
Cc1ccc(NC(=O)CN(C)CC(=O)Nc2cccc(F)c2)cc1[N+](=O)[O-] 90.8%
O=C1/C(=C\c2ccc([N+](=O)[O-])cc2)CS(=O)(=O)C/C1=C/c1ccc([N+](=O)[O-])cc1 96.5%
C=CCOc1nc2c(c(=O)n(C)c(=O)n2C)n1Cc1ccc(Cl)cc1Cl 86.3%
O=c1c2ccccc2nc2n1C(CSCc1cccc(C(F)(F)F)c1)CS2 (stereo unspecified) 92.5%
COc1ccc(OC)c(NC(=O)c2cc(-c3cc(F)ccc3OCC3CCCO3)n[nH]2)c1 (stereo unspecified) 86.3%
NS(=O)(=O)c1ccc(CNC(=S)NC(=O)c2ccco2)cc1 93.5%
Oc1c(CN2CCN(c3ccc(F)cc3)CC2)cc(Cl)c2cccnc12 83.5%
CC(=O)/C(=N\Nc1ccc(Cl)cc1Cl)Sc1cccc2cccnc12 93%
NC1=CC(=O)C(=O)c2cccnc21 96.6%
OCCCNc1nccc(-c2cc(Nc3cccc(Cl)c3)ncn2)n1 96.3%
Cc1cc(C)nc(S/C=C/C(=O)c2ccccc2)n1 95.6%
Cc1cccc(CS(=O)(=O)c2ncc(Cl)c(C(=O)Nc3ccc(F)cc3)n2)c1 95.8%
